Compound activity deposited in PubChem by several laboratories.
A selection: hits, their analogues and other compounds. The true share with any hit is near 2.9%.
dFosB act-1 – enhances mouse delta FosB homodimer DNA binding; P13346; purified delta FosB, TAMRA-CDK5 oligo fluorescence polarization; percent of positive-control signal above neutral wells; activation, % at 25 µM; 340,000 compounds, 0.99% hits; AID 493131;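 active = mean activation above about 17%, with every replicate also reaching it, limit read from the data, passing the limit was not always enough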
MEKK2 WT-MEK5 – raises or lowers MEK5 binding to wildtype human MEKK2 PB1 domain; binding response (% of control), % at 10 µM; bead flow cytometry, Alexa488-MEK5 binding to MEKK2 WT; actives lie on both sides; 290,000 compounds, 1.1% hits; Q9Y2U5; in the data active = binding response below about 67% or above about 130%
MEKK3 PB1 HTS – MEKK3-MEK5 PB1 interaction, increase or decrease; Q99759; bead-based flow cytometry, Alexa488-MEK5 binding to MEKK3; actives lie on both sides; 0 = blocked by unlabeled MEK5, 100 = vehicle; binding response (% of control), % at 10 µM; 290,000 compounds, 1.4% hits; AID 1529;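 active = binding response more than 3 SD above or below the average of its plate-row segment, actives on both sides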;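 also: Alexa488 bead fluorescence after subtracting the streptavidin-only scavenger bead signal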
Target sequence (Q99759 whole entry, looked up): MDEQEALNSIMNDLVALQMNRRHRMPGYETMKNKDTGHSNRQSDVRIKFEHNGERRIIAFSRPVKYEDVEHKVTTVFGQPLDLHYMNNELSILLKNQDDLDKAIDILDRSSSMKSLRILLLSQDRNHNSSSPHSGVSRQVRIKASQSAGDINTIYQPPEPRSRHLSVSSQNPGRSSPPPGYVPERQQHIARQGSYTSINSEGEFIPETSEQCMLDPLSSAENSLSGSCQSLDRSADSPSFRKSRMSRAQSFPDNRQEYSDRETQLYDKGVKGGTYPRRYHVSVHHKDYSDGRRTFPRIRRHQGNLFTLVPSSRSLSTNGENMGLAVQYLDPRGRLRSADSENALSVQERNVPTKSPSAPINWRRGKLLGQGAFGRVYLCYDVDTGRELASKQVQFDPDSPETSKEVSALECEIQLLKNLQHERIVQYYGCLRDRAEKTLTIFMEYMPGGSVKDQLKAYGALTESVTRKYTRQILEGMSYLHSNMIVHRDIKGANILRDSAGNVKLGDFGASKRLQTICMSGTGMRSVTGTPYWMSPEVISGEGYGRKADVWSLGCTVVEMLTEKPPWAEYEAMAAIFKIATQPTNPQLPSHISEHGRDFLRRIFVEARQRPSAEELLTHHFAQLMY
FID counter – counter-screen for HCV NS3 helicase inhibitors: DNA intercalator displacement; DNA fluorescent intercalator displacement, fluorescence; inhibition, % at 7.9 µM; 290,000 compounds, 0.17% hits; AID 1845; in the data active = inhibition above about 37%;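 also: 0% = vehicle and 100% = reference compound; higher means more ethidium bromide displaced from hairpin DNA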
MEKK2 mut-MEK5 – signal of MEK5 binding to mutant human MEKK2 PB1 domain | percent response, % at 10 µM | bead flow cytometry, Alexa488-MEK5 binding to MEKK2 mutant | AID 1530 | 290,000 compounds, 0.35% hits; in the data active = percent response above about 24%, passing the limit was not always enough
dFosB act-2 – activators of mouse delta FosB homodimer DNA binding | shares compounds with dFosB act-1 | purified delta FosB, TAMRA-CDK5 oligo fluorescence polarization; normalised: neutral wells 0, positive control 100 | activation, % at 24.9 µM | 2,400 tested, under 10 active | AID 588690;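 active = highest replicate activation at or above 34% and every replicate reaching that threshold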;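 also: higher polarization means more probe DNA bound by delta FosB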
Numbers without * were called inactive; · = no result given.

SMILES | dFosB act-1 | MEKK2 WT-MEK5 | MEKK3 PB1 HTS | FID counter | MEKK2 mut-MEK5 | dFosB act-2
Nc1ccccc1SCC(O)Cn1ccc2ccccc21 (configuration not stated) | -12 | 102 | 98 | -10 | 0 | ·
COc1ccc(-n2c(=S)[nH]c3cc(C(=O)NCc4ccco4)ccc3c2=O)cc1OC | -2 | 97 | 99 | -4 | 4 | ·
CCCn1c(N)c(C(=O)CSc2n[nH]c(-c3ccc(C)cc3)n2)c(=O)[nH]c1=O | 28* | · | · | · | · | -2
O=C(COc1ccc([N+](=O)[O-])cc1)Nc1ccc(CN2CCOCC2)cc1 | -4 | 117 | 120 | 8 | -3 | ·
S=c1nc(NCc2cccc(Cl)c2)c2ccccc2[nH]1 | 45* | 105 | 111 | -3 | 11 | 0
Cc1ccc(S(=O)(=O)c2nc(Nc3ccccc3N3CCOCC3)sc2Cl)cc1 | 22* | 112 | 109 | 0 | 7 | 3
Cc1nnsc1C(=O)N1CCC(C(=O)c2ccccc2)CC1 | -7 | 102 | 100 | -9 | 6 | ·
COc1cccc(CNC(=O)CC2C(=O)NCCN2CCCc2ccccc2)c1 (configuration not stated) | 1 | 129 | 108 | -16 | 15 | ·
Cc1noc(C)c1CSCC(=O)NCCN1C(=O)S/C(=C\c2ccccc2F)C1=O | -7 | · | · | · | · | ·
CN1C(=O)c2ccc(C(=O)Nc3nccs3)cc2C1=O | -1 | 94 | 91 | 2 | -6 | ·
Cc1ccccc1N(C(=O)c1snc(C(N)=O)c1N)C(C(=O)NCc1ccccc1)c1ccc(O)cc1 (configuration not stated) | 41* | 96 | 101 | -31 | -1 | 5
Cc1ccccc1NC(=O)Cc1nnc(NC(=O)Nc2ccccc2F)s1 | 52* | 90 | 83 | 1 | -9 | -10
CCOc1ccc(-c2nn[nH]n2)cc1 | 4 | 102 | 97 | 2 | 1 | ·
NS(=O)(=O)c1ccc(CCNC(=O)CCCCCn2c(=S)[nH]c3ccc(Br)cc3c2=O)cc1 | 49* | 107 | 106 | -24 | -1 | 10
C=CCOc1c(Br)cc(/C=N/NC(=O)Cc2ccc(C(F)(F)F)cc2[N+](=O)[O-])cc1OC | 37* | 99 | 98 | -4 | 0 | -1
O=C(Nc1nc2c(s1)CN(Cc1ccccc1)CC2)C1CCCC1 | 24* | 111 | 101 | -8 | -3 | 1
O=C(COc1ccc(Br)cc1)Nc1ccccc1C(=O)NC1CC1 | 29* | · | · | · | · | 5
COc1ccc(-n2c(=O)/c(=C\c3cccs3)s/c2=C(/C#N)C(=O)N2CCN(C)CC2)cc1 | 5 | 100 | 100 | 5 | -9 | ·
c1ccc(C2c3[nH]c4ccccc4c3CCN2Cc2cccn2-c2ccccn2)nc1 (configuration not stated) | -6 | 100 | 101 | -3 | -2 | ·
CN(CC(=O)Nc1cccc(Cl)c1)S(=O)(=O)c1ccc2c(c1)n(C)c(=O)c(=O)n2C | 46* | 60 | 59 | -10 | -10 | 0
CC(Sc1nnc(COc2ccc3ccccc3c2)n1C)C(=O)O (configuration not stated) | -1 | 97 | 102 | -23 | 1 | ·
O=C(Nc1nccs1)c1cc2c(s1)-c1ccccc1OC2 | 37* | · | · | 0 | · | 3
CC1CCCN(C(=O)CSc2nnc(-c3cccnc3)n2C2CCCCC2)C1 (configuration not stated) | -4 | 96 | 100 | -30 | 2 | ·
Cc1ccsc1/C=C/C1=Cc2c(sc(NC(=O)CSc3n[nH]c(N)n3)c2C#N)C(C)(C)C1 | -4 | 76 | 93 | -16 | -12 | ·
Cc1cccc(NC(=O)c2ccc(S(=O)(=O)N3CCOCC3)cc2)c1C | 2 | 99 | 103 | -7 | 1 | ·
SMILES | dFosB act-1 | MEKK2 WT-MEK5 | MEKK3 PB1 HTS | FID counter | MEKK2 mut-MEK5 | dFosB act-2
O=C(Nc1ccc(Br)cn1)c1cccc(C(=O)Nc2ccc(Br)cn2)c1 | -10 | 101 | 100 | -3 | 2 | ·
O=C(/C=C/c1ccc2c(c1)OCO2)Nc1nc2ccc(F)cc2s1 | 30* | 93 | 97 | -4 | 3 | 3
COC(=O)Nc1ccc(S(=O)(=O)NNC(=O)c2c(O)c3ccccc3n(C)c2=O)cc1 | 41* | 101 | 107 | -4 | 2 | 0
COc1ccc(NS(=O)(=O)c2cc(NC(=O)c3cc(=O)c4ccccc4o3)ccc2OC)cc1 | 48* | 100 | 102 | 0 | 0 | 6
N#Cc1c(NCCN)nc(-c2ccco2)c2c1CCCC2 | 26* | 125 | 106 | 1 | 13 | 4
CCOc1ccccc1C(=O)NCC(=O)NCCc1ccc(S(N)(=O)=O)cc1 | 1 | 98 | 100 | -10 | 2 | ·
Cc1[nH]c(C)c(S(=O)(=O)NCc2ccc(Cl)cc2)c1C(=O)N1CCCC1 | -6 | 103 | 103 | -7 | 1 | ·
COc1ccc(NC(=O)Cn2cc(C(=O)c3ccco3)c3ccccc32)cc1 | 45* | 99 | 103 | -1 | -5 | 2
COc1ccc(/C=C2\SC(=O)N(CC(=O)NC3C=CS(=O)(=O)C3)C2=O)cc1 (configuration not stated) | 41* | 97 | 99 | -9 | 3 | 4
O=C(O)/C=C\C(=O)Nc1ccc(Oc2ccccc2)cc1 | -3 | 92 | 98 | 1 | 0 | ·
CC(=O)N(C)c1nnc(-c2cnccn2)s1 | -4 | · | · | -2 | · | ·
COC(=O)CSc1nsc(SCC(=O)OC)c1C#N | 3 | 79 | 72 | 0 | -18 | ·
O=C(Nc1ccc(-c2cc3ccccc3oc2=O)c(Cl)c1)c1cccnc1 | 84* | 101 | 103 | -2 | 2 | 3
COc1ccc(NC(=O)CCCN2C(=O)C(c3ccccc3)Oc3cccnc32)cc1OC (configuration not stated) | -1 | 95 | 98 | -50 | 0 | ·
CC(=O)Nc1ccc(NC(=O)C2CCCN(S(=O)(=O)c3ccc(-n4cnnn4)cc3)C2)cc1 (configuration not stated) | 23* | 102 | 102 | -24 | 4 | 0
COc1ccc(Cn2c(CCC(=O)Nc3ccc(C)c(C)c3)nc3cccnc32)cc1 | 18* | 91 | 97 | -22 | -6 | -8
COCCN(C(=O)COC(=O)c1oc2ccc(OC)cc2c1C)c1c(N)n(Cc2ccccc2)c(=O)[nH]c1=O | -3 | 109 | 106 | -39 | 8 | ·
CCN(CC)S(=O)(=O)c1ccc(OC(C)C)c(NC(=O)c2c3c(nc4ccccc24)CCN(Cc2ccccc2)C3)c1 | 6 | 101 | 100 | 21 | -2 | ·
O=C(O)CC1(CC(=O)NCc2ccncc2)CCCCC1 | 3 | 100 | 101 | -8 | -3 | ·
CSc1ccccc1NC(=O)Nc1cccc(Cl)c1C | 6 | 96 | 100 | 3 | -2 | ·
COc1ccc(-c2cc(-c3cccs3)c(C#N)c(SCC(=O)NCc3ccccc3OC)n2)cc1 | 23* | 84 | 87 | 7 | -1 | 3
CCOc1ccc(-c2c(C(=O)N/N=C/c3ccc(O)cc3)nnn2-c2nonc2N)cc1 | -2 | 100 | 107 | -14 | 9 | ·
